ANO1 activ: activates or potentiates the mouse TMEM16A chloride channel. Q8BHY3. HEK293 TMEM16A/YFP-H148Q/I152L, iodide quench fluorescence; stronger effect = lower value. B-score at 10 µM. 0.3% of 340,000 active;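 active = fluorescence-ratio B-score plate-corrected deviation score at least 3 library SD below zero, with starting fluorescence score within 5 deviations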;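 also: channel opened by trigger with iodide after compound preincubation; score built on the fluorescence ratio of max minus min over baseline; more negative score means more quench and so TMEM16A activation or potentiation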
CHT inh: human CHT choline transport inhibition; B-score at 10 µM; 0.86% of 310,000 active; CHT-expressing cells, membrane potential dye, choline response; stronger effect = lower value;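 active = B-score over 3 SD under the library average, and starting fluorescence ratio not unusually high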;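 also: choline stimulus applied at its EC90 after an EC20 pre-addition; B-score computed on integrated fluorescence ratio after choline addition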
Target sequence (Q9GZV3 whole entry, looked up): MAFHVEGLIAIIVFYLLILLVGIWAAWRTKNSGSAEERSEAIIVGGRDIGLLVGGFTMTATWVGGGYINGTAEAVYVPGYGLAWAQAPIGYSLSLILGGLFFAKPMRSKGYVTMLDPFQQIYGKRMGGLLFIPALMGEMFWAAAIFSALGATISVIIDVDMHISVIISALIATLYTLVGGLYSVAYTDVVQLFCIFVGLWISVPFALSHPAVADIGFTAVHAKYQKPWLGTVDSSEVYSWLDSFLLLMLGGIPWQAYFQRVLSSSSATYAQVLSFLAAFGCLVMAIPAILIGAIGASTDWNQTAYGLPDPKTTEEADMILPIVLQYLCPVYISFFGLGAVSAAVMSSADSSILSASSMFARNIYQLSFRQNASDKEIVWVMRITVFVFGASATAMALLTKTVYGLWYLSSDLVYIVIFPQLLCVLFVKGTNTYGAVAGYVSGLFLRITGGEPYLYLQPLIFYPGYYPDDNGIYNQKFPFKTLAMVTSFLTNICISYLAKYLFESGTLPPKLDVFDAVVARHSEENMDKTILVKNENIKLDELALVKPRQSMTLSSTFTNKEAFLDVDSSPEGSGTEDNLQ
CHT PAM: allosterically activates the human high affinity choline transporter; Q9GZV3; CHT-expressing cells, membrane potential dye, choline EC20; stronger effect = higher value; LV-AA mutant CHT in HEK293 cells; B-score at 10 µM; 0.49% of 310,000 active;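 active = initial fluorescence not abnormally high and integrated response B-score, plate-corrected, over 3 SD above library mean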
TMEM16A inh: inhibitors of mouse TMEM16A calcium-activated chloride channel; normalized B-score (activity score, 25-100; higher = stronger inhibition) at 10 µM; AID 588511; Q8BHY3; 1.2% of 310,000 active; HEK293 TMEM16A/YFP iodide influx fluorescence, ionomycin;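 active = ratio plate-corrected score three or more library SD toward inhibition, starting fluorescence score within five deviations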;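 also: score derived from kinetic fluorescence span divided by baseline fluorescence per well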
Hits are given with their value; – = inactive; · = no result shown. The list is not random: actives were taken first. Their share in the collection is about 2.4%.

SMILES	ANO1 activ	CHT inh	CHT PAM	TMEM16A inh
OCCCNc1nc(-c2ccc(Cl)cc2)nc2ccccc12	-6.3	–	–	–
COC(=O)[C@]1(C)N[C@H](c2ccc(-c3cccc(Cl)c3)cc2)[C@@H]2C(=O)N(C)C(=O)[C@@H]21	–	·	·	·
O=C(Nc1c(C(=O)N2CCC(N3CCCCC3)CC2)oc2ccccc12)c1c(F)cccc1F	–	–	–	–
COc1ccc(C(CNC(=O)c2ccc(N3CCCC3=O)cc2)N(C)C)cc1 (stereo not given)	–	–	–	25
CCN(CC)CCCn1c2c(c(SCC(=O)Nc3cccc4ccccc34)nc1=O)CCC2	–	–	–	–
CCOC(=O)C(Sc1n[nH]c(N)n1)c1ccccc1 (stereo not given)	–	–	–	25
Nc1ccc2c(c1)COc1ccccc1O2	–	–	–	–
COc1ccc(C(=O)NC2CCN(CC(=O)Nc3cccc(OC)c3)CC2)cc1	–	–	–	–
COc1ccc2c(c1)CCC(C)N2C(=O)C(=O)c1c[nH]c2ccccc12 (stereo not given)	–	–	–	–
C=CCN(C(=O)C1=NN(C2CCS(=O)(=O)C2)C(=O)CC1)c1nc(-c2ccc([N+](=O)[O-])cc2)cs1 (stereo not given)	-4.7	–	–	–
O=[N+]([O-])c1ccc(OCc2nnc(-c3ccccc3)o2)cc1	–	–	–	100
CC(C)OCCCn1c(=N)c(C(N)=S)cc2c(=O)n3ccccc3nc21	–	–	6.6	–
CCCSc1nnc(CSc2nc3ccccc3s2)n1-c1ccccc1	–	–	–	100
O=C(O)CC1(CC(=O)Nc2cc3ccccc3cn2)CCCCC1	–	–	–	–
COc1ccccc1-c1cc(C(=O)N2CCc3ccccc3C2)c2ccccc2n1	·	–	–	100
S=C(NNc1ccnc2cc(Cl)ccc12)Nc1ccccc1Cl	–	–	–	25
COc1ccccc1N1CCN(C(=O)c2ccccc2N(C)S(=O)(=O)c2ccc(C)cc2)CC1	–	–	–	–
C/C(=N\NS(=O)(=O)c1ccccc1)c1cc(Cl)cc(Cl)c1O	–	–	–	100
COc1ccc(NC(=O)CSc2nnc(NC(=O)c3ccco3)s2)cc1OC	–	–	–	–
CCOC(=O)c1c(CC(C)C)csc1NC(=O)C(C)C	–	–	–	25
Cc1ccc(S(=O)(=O)N2CCN(c3ncnc4scc(-c5ccccc5)c34)CC2)cc1	-31	·	·	·
Cc1cc2c(=O)n(Cc3ccco3)c(SCC(=O)c3ccc(Cl)s3)nc2s1	–	–	–	25
COc1ccc(NC(=S)NNc2ccc([N+](=O)[O-])cc2S(=O)(=O)Nc2ccc(C)cc2C)cc1	–	–	–	100
CCOC(=O)c1c(NC(=O)CSc2nnnn2-c2ccc(OC)cc2)sc(C)c1C	–	–	–	25
COc1cc2c(cc1OC)C(c1ccc(-c3ccccc3Cl)o1)=NCC2	–	–	6.6	–
SMILES	ANO1 activ	CHT inh	CHT PAM	TMEM16A inh
COc1ccc(CNC(=O)C2CCN(S(=O)(=O)c3cccc4nsnc34)CC2)cc1	–	–	–	–
CCS(=O)(=O)C1=NN2C(=N)/C(=C\c3ccc(OC(=O)c4ccco4)cc3)C(=O)N=C2S1	–	–	–	–
CS(=O)(=O)N(CCc1ccccc1)CC(=O)Nc1ccc(OCc2ccccc2)cc1	-20	–	–	–
CC1C(=O)N(Cc2ccccc2F)c2ccccc2N1C(=O)c1c(F)cccc1F (stereo not given)	–	-5.1	–	–
CCc1nc2ccccc2c(C(=O)OCC(=O)N(CC(C)C)c2c(N)n(Cc3ccccc3)c(=O)[nH]c2=O)c1C	–	·	·	·
CCCN(C(=O)c1ccc(N(C)S(=O)(=O)c2ccc(C)cc2)cc1)C1CCS(=O)(=O)C1 (stereo not given)	–	–	–	–
CCc1ccc(-c2cc(-c3n[nH]c(=S)n3CC)c3ccccc3n2)cc1	·	-11	–	–
COc1ccc(C(CNC(=O)c2ccc3c(c2)OCCO3)N(C)C)cc1 (stereo not given)	–	–	–	–
CC(C)C(C(=O)O)N1CCS(=O)(=O)CC1 (stereo not given)	–	–	–	–
N#Cc1c(Cl)nsc1NC(=O)c1ccccc1	–	–	–	100
O=C(CCCN1C(=O)/C(=C\c2cccs2)SC1=S)NNC(=O)c1ccncc1	–	–	–	–
CSc1cccc(NC(=O)C2CCCN(S(=O)(=O)c3cnc[nH]3)C2)c1 (stereo not given)	-12	·	·	·
CCc1ccc(NC(=O)CN(c2ccc(OC)cc2)S(=O)(=O)c2c(C)nn(C)c2C)cc1	–	–	–	–
CC1CC(C)(C)N(C(=O)CSc2ccc(-c3ccc(F)cc3)nn2)c2ccccc21 (stereo not given)	–	–	–	100
CCn1cc(C(=O)NCCCN(CC(C)C)CC(C)C)c(=O)c2cc(S(=O)(=O)N(C)C3CCCCC3)ccc21	-13	–	–	–
CC(=O)Nc1ccc(/C=N/NC(=S)NC(C)C)cc1	–	–	–	–
Cn1cccc1CC(=O)NNC(=S)NC(=O)c1ccc(F)cc1	–	–	–	–
Clc1cccc(CNCC2CCCO2)c1Cl (stereo not given)	–	–	–	–
Cc1ccc(O)c(C2=NNC(O)(C(F)(F)F)C2)c1 (stereo not given)	–	–	–	25
Cc1ccc(NC(=O)CCCc2c[nH]c3ccccc23)nc1	–	–	–	–
COc1ccc(C(c2nnnn2C(C)(C)C)N2CCN(C(=O)c3ccco3)CC2)cc1 (stereo not given)	–	–	–	–
O=C(Nc1ncccc1O)c1cccc(S(=O)(=O)N2CCc3ccccc32)c1	–	–	–	–
CCCCc1ccc(NC(=S)Nc2ccc(Cl)c(S(=O)(=O)N(C)C)c2)cc1	–	–	–	100
COC(=O)C1(Cc2cc(-c3ccc(OC)cc3OC)no2)CCN(C(=O)OC(C)(C)C)CC1	–	–	–	25
O=C(CCCOc1ccc(Cl)cc1Cl)N1CCCc2ccccc21	–	–	–	100
SMILES	ANO1 activ	CHT inh	CHT PAM	TMEM16A inh
O=C(COC(=O)c1nc(-c2ccccc2)n(-c2cccc(C(F)(F)F)c2)n1)NCc1cccs1	–	–	–	–
COc1ccc(C(=O)NNC(=S)NC(=O)c2ccc(Cl)cc2)cc1	–	–	–	100
COCCCNc1nc(-c2ccc(Cl)cc2)nc2ccccc12	–	–	–	25
COc1ccc(C(=O)c2ccc(OC)c(N)c2)cc1N	–	–	12	–
CCOc1ccc(CCNC(=O)c2ccc3nc(N4CCOCC4)sc3c2)cc1OCC	–	–	–	–
Cc1ccc(CN2CC(C(=O)Nc3ncccc3C)CC2=O)cc1 (stereo not given)	–	–	–	–
CN(CC1COc2ccccc2O1)C(=S)Nc1ccccc1 (stereo not given)	–	–	–	–
Cc1cccc(S(=O)(=O)C(C#N)c2nc3ccccc3nc2N2CCCC2)c1 (stereo not given)	–	–	–	–
CC(C)(C)OC(=O)NCCCCCc1nnc(SCc2c(F)cccc2Cl)o1	–	–	–	100
O=C1C(Oc2ccccc2)C(c2cccs2)N1Cc1ccc2c(c1)OCO2 (stereo not given)	–	–	–	–
O=C(c1cccc(S(=O)(=O)N2CCN(c3ccccc3)CC2)c1)N1CCCC(C(F)(F)F)C1 (stereo not given)	–	–	–	25
O=C(NCC1CCCC(CNC(=O)Nc2ccc(Cl)cn2)C1)Nc1ccc(Cl)cn1 (stereo not given)	–	–	–	–

Source: PubChem
